# Test results published in PubChem BioAssay (NCATS).
# Records with an inconclusive call do not appear. Where a call stands in place of a potency, no number is given. Activity calls are given as the source filed them. The call rests on the fitted dose curve; in most records, active means well fitted curve in the direction sought with a large enough effect; inconclusive means small, poorly fitted or top-dose-only effect, or another doubt; inactive means no such curve, though single readings can be large; an effect the other way counts as inactive or inconclusive. *1 amine or outer side, *2 acyl side, *3 side chain or, on linkers, in order; H or OH if unused. Where a SMILES comes first, the peptide text is derived from it. Bridges are numbered along the chain shown (N, C = ends). [ ]: non-standard residue; d: D form. The star is where a group is joined. ξ: configuration not given here. ξhTyr(3S-OH,4S-OH,3'-OSO3H) = NC(C(=O)O)[C@H](O)[C@@H](O)c1ccc(O)c(OS(=O)(=O)O)c1; Orn(4R-OH,5R-OH) = O=C([C@H](C[C@@H](O)[C@@H](O)N[*:3])N[*:1])[*:2]; X2 = CCCCCOc1ccc(-c2cc(-c3ccc(C(=O)*)cc3)no2)cc1; X3 = C[C@H]1CN([*:1])C(C(=O)[*:2])[C@H]1O; ξGln(3R-OH) = NC(=O)C[C@@H](O)C(N)C(=O)O; ξPro(4R-OH) = O=C(O)C1C[C@@H](O)CN1; ξThr(3R) = C[C@@H](O)C(N)C(=O)O
# Legend:
# [1] = P-glycoprotein substrates identified in KB-3-1 adenocarcinoma cell line, qHTS therapeutic library screen (AID 1346986); further: nearly all actives have a fitted effect of over 60% in size
# Outline: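 Viability read by CellTiter-Glo after 72 h compound exposure in dose-response of KB-3-1 and KB-8-5-11 (P-gp-high) cells. Hits needed AC50 < 10 uM, >50% maximum response and curve class -1.1 to -2.4. Cherry-picks retested ± tariquidar, including pcDNA/MDR-19 HEK-293 pair.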
# [2] = P-glycoprotein substrates identified in KB-8-5-11 adenocarcinoma cell line, qHTS therapeutic library screen (AID 1346987); further: nearly all actives have a fitted effect of over 65% in size
# Outline: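 Compounds are pinned in dose-response onto KB-8-5-11 cells (500 cells/well, colchicine-free medium) and left 72 h at 37 degree C. CellTiter-Glo luminescence then yields AC50 values.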
# [3] = target: Furin (Homo sapiens) (UniProt P09958); assay: Furin counterscreen qHTS for Zika virus inhibitors (AID 1347149); further: nearly all actives have a fitted effect of over 70% in size; further: potency means the concentration at half of the fitted maximal effect
# Furin (Homo sapiens), sequence (P09958 whole entry, looked up): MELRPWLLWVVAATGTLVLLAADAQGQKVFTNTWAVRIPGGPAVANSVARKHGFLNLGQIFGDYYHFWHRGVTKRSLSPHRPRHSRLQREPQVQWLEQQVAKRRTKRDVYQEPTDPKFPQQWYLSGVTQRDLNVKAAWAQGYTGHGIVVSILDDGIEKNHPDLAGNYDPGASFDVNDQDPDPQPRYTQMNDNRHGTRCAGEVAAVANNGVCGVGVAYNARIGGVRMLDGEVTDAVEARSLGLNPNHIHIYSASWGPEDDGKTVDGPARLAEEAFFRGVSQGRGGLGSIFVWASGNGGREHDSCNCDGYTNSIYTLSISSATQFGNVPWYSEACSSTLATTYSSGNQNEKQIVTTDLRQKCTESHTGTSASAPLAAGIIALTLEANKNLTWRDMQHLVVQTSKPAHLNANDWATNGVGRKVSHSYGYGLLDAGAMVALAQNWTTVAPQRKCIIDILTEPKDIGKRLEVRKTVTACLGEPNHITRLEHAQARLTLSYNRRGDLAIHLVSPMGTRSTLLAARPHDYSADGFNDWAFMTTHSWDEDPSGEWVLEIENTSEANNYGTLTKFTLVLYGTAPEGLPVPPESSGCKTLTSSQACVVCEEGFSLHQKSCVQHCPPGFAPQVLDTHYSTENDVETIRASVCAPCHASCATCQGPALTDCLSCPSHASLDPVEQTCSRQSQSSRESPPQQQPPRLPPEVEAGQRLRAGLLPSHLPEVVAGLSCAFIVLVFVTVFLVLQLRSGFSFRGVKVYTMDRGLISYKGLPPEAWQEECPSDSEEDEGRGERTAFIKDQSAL
# Outline: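 Counterscreen measures cleavage of 2 microM BOC-RVRR-AMC, below its ~15 microM Km, by 5 nM full-length human furin at pH 7.0 after a 15-min compound preincubation. Inhibition derives from the 15-min fluorescence increase at 37C.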
# [4] = system: Zika virus NS2B-NS3 protease (linked construct); assay: Confirmatory screen NINDS AMC qHTS for Zika virus inhibitors (AID 1347152); further: potency means the concentration at half of the fitted maximal effect; nearly all actives have a fitted effect of over 70% in size
# Outline: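 In this dose-response qHTS, AMC release from 10 microM Bz-Nle-KRR-AMC by 1 nM linked protease is measured over 15 minutes (about 20% conversion) at pH 8.0. Percent inhibition is fitted to a 4-parameter Hill curve.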
# [5] = system: Zika virus NS2B-NS3 protease (unlinked complex); assay: Confirmatory screen GU AMC qHTS for Zika virus inhibitors (AID 1347153); further: nearly all actives have a fitted effect of over 70% in size;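 on potency: enzyme at 25 nM with substrate at 10 µM below its Km of 18.3 µM; potency means the concentration at half of the fitted maximal effect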
# Outline: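 Noncovalent NS2B hydrophilic domain/NS3 protease complex (25 nM) in 10 mM Tris-HCl pH 8.0, 0.01% Tween 20 was preincubated 15 min at room temperature with compounds. Then 10 µM AMC substrate (Km 18.3 µM) was added; fluorescence was read over 15 min and fitted to a 4-parameter Hill equation.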
# [6] = system: Zika virus NS2B-NS3 protease (unlinked complex); assay: Primary screen GU Rhodamine qHTS for Zika virus inhibitors: Unlinked NS2B-NS3 protease assay (AID 1347159); further: nearly all actives have a fitted effect of over 60% in size; further: potency means the concentration at half of the fitted maximal effect
# Outline: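 Buffer 10 mM Tris-HCl pH 8.0, 0.01% Tween 20. Unlinked protease 25 nM; compound preincubation 15 min, RT, protected from light. Substrate Rhod110, 1.5 microM; ~15% conversion in 15 min.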
# [7] = system: Zika virus NS2B-NS3 protease (linked construct); assay: Primary screen NINDS Rhodamine qHTS for Zika virus inhibitors (AID 1347160); further: nearly all actives have a fitted effect of over 55% in size; further: potency means the concentration at half of the fitted maximal effect
# Outline: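 Aprotinin served as in-plate control. Conditions: 25 nM linked NS2B-NS3, pH 8.0 Tris buffer, titrated compounds, 15 min preincubation and 15 min reaction with 1.5 microM Rhod110 substrate at room temperature.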
# [8] = Confirmatory screen NINDS Rhodamine qHTS for Zika virus inhibitors (AID 1347161); further: potency means the concentration at half of the fitted maximal effect; nearly all actives have a fitted effect of over 60% in size
# Outline: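 qHTS dose-response: 25 nM linked protease, pH 8.0 Tris/Tween buffer, cpd titration, 15 min RT preinc, 1.5 microM Rhod110 peptide, 15 min reaction (~15% conversion), Ex480/Em540; 4-parameter Hill fit.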
# [9] = system: Zika virus NS2B-NS3 protease (linked construct); assay: 384 well plate NINDS Rhodamine confirmatory qHTS for Zika virus inhibitors (AID 1347164); further: top concentration of the series differs between compounds; nearly all actives have a fitted effect of over 65% in size
# Outline: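 Compounds are incubated about 15 minutes with linked protease (5, 30 or 60 nM final). Rhodamine 110-tagged Ac-LKRR substrate (10 microM final) is added and fluorescence measured after 25 minutes.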
# [10] = ZIKV-mCherry secondary qHTS for Zika virus inhibitors (AID 1347158); further: top concentration of the series differs between compounds
# Outline: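 Percent infection is the share of Hoechst-identified Vero nuclei with mCherry signal above 450 RFU (3 SD over negative controls). Cells were infected with recombinant ZIKV-mCherry at MOI 1 after compound addition and imaged 48–72 h later.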
# [11] = system: Zika virus NS2B-NS3 protease (linked); assay: 384 well plate NINDS AMC confirmatory qHTS for Zika virus inhibitors (AID 1347163); further: potency means the concentration at half of the fitted maximal effect; nearly all actives have a fitted effect of over 50% in size
# Outline: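 Fluorescence at 355/460 nm was read after 25 minutes of cleavage of 30 microM Ac-VKTGKR-AMC at room temperature, in the dark. Before substrate addition, compounds (up to 1 mM final) sat ~15 minutes with 5, 30 or 60 nM linked protease. Signals were normalized to no-enzyme and no-inhibitor wells.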
smiles,measurement,setting,value
CC(=O)OC1CC(=O)C2(C)C3CC4=C(OC(C)CC4=O)OC3(C)CCC2C1(C)C (centres undefined),Potency,[1],inactive
same,Potency,[2],inactive
CC1(C)CC=C(c2cnc3ccccc3c2)c2cc(C(=O)Nc3ccc(C(=O)O)cc3)ccc21,Potency,[1],inactive
same,Potency,[2],inactive
same,Potency,[3],44.1 µM (active)
same,Potency,[4],17.5 µM (active)
same,Potency,[5],15.6 µM (active)
same,Potency,[6],1.78 µM (active)
same,Potency,[7],3.16 µM (active)
same,Potency,[8],1.97 µM (active)
same,Potency,[9],inactive
O=C(/C=C/c1ccc(O)c(O)c1)O[C@H]1[C@@H]2C=CO[C@@H](O[C@@H]3O[C@H](CO)[C@@H](O)[C@H](O)[C@H]3O)[C@@H]2[C@@]2(CO)O[C@@H]12,Potency,[1],inactive
same,Potency,[2],inactive
CCC(C)/C=C(C)/C=C/C1=CC2=C(Cl)C(=O)C(C)(OC(C)=O)C(=O)C2=CN1C(CCC(=O)O)C(=O)O (centres undefined),Potency,[1],inactive
same,Potency,[2],inactive
C[C@@H](CC[C@@H]1[C@@]2(C)CCCC(C)(C)C2CC[C@@]1(C)O)CC(=O)O (some centres undefined),Potency,[1],inactive
same,Potency,[2],inactive
CC(=O)OC/C(=C/C(=O)O)CC[C@@H]1C(CO)=CC[C@@H]2C(C)(C)CCC[C@@]12C,Potency,[1],inactive
same,Potency,[2],inactive
C[C@]1(C2CCCC2)Cc2cc(OCC(=O)O)c(Cl)c(Cl)c2C1=O,Potency,[1],inactive
same,Potency,[2],inactive
C[C@@H]1O[C@@H](O[C@H]2[C@H](O[C@H]3[C@H](O[C@H]4CC[C@@]5(C)C(CC[C@]6(C)C5CC=C5[C@@H]7CC(C)(C)CC(=O)[C@]7(C)CC[C@]56C)[C@@]4(C)CO)O[C@H](C(=O)O)[C@@H](O)[C@@H]3O)O[C@H](CO)[C@H](O)[C@@H]2O)[C@H](O)[C@H](O)[C@H]1O (some centres undefined),outcome,[1],inactive [at 9.29 µM]
same,outcome,[2],inactive [at 9.29 µM]
"CCCCCOc1ccc(-c2cc(-c3ccc(C(=O)N[C@H]4C[C@@H](O)[C@@H](O)NC(=O)C5[C@@H](O)[C@@H](C)CN5C(=O)C([C@H](O)CC(N)=O)NC(=O)C([C@H](O)[C@@H](O)c5ccc(O)c(OS(=O)(=O)O)c5)NC(=O)C5C[C@@H](O)CN5C(=O)C([C@@H](C)O)NC4=O)cc3)no2)cc1 (stereo partly drawn) (X2-[Orn(4R-OH,5R-OH)][ξThr(3R)][ξPro(4R-OH)][ξhTyr(3S-OH,4S-OH,3'-OSO3H)][ξGln(3R-OH)][X3]; lactam 1-C)",Potency,[1],inactive
same,Potency,[2],inactive
same,Potency,[4],21.5 µM (active)
same,Potency,[5],21.5 µM (active)
same,Potency,[6],2.24 µM (active)
same,Potency,[7],4.47 µM (active)
same,Potency,[8],4.29 µM (active)
Cc1ccccc1NC(=O)Nc1ccc(CN2C(=O)N([C@@H](CC(C)C)C(=O)N[C@@H](CC(=O)O)c3ccccc3)C(=O)C2(C)C)cc1,Potency,[1],inactive
same,Potency,[2],inactive
same,Potency,[3],inactive
same,Potency,[5],inactive
same,Potency,[10],inactive
same,Potency,[6],31.6 µM (active)
same,Potency,[7],7.08 µM (active)
same,Potency,[8],27.8 µM (active)
same,Potency,[11],10 µM (active)
same,Potency,[9],inactive
CCC(C)/C=C(C)/C=C/C1=CC2=C(Cl)C(=O)C(C)(OC(C)=O)C(=O)C2=CN1CCCCC(N)C(=O)O (centres undefined),Potency,[1],inactive
same,Potency,[2],inactive
CC(C)C1NC(=O)C(CC2(O)c3ccccc3N3C(=O)C(Cc4ccccc4)NC32)NC1=O (centres undefined),Potency,[1],inactive
same,Potency,[2],inactive
same,Potency,[6],inactive
C=C1CCC2C(C)(C(=O)OC)CCCC2(C)C1CCC1=CCOC1=O (centres undefined),Potency,[1],inactive
same,Potency,[2],inactive
same,Potency,[6],inactive
CC(C)C1CCC(C(=O)N[C@@H](Cc2ccccc2)C(=O)O)CC1 (some centres undefined),Potency,[1],inactive
same,Potency,[2],inactive
same,Potency,[6],31.6 µM (active)
COc1cc(/C=C/C(=O)O[C@@H]2C[C@](O)(C(=O)O)C[C@@H](O)[C@H]2O)ccc1O,Potency,[1],inactive
same,Potency,[2],inactive
same,Potency,[6],inactive
CC1CC=C2C1CC1(O)C(=O)CC2(C)C1(C)CO (centres undefined),Potency,[1],inactive
same,Potency,[2],inactive
same,Potency,[6],35.5 µM (active)
OCC(O)C(c1c[nH]c2ccccc12)c1c[nH]c2ccccc12 (centres undefined),Potency,[1],inactive
same,Potency,[2],inactive
same,Potency,[6],50.1 µM (active)
O=C(N[C@H](Cc1ccccc1)C(=O)O)c1sc2cc(F)ccc2c1Cl,Potency,[1],inactive
same,Potency,[2],inactive
same,Potency,[6],39.8 µM (active)
N#CN1CCC[C@@H](n2nc(-c3ccc(Oc4ccc(F)cc4F)cc3)c(C(N)=O)c2N)C1,Potency,[1],inactive
same,Potency,[2],inactive
same,Potency,[6],inactive
CC(C)CC(=O)NCCn1cc(C(=O)O)c(=O)cc1C(O)c1ccccc1 (centres undefined),Potency,[1],inactive
same,Potency,[2],inactive
same,Potency,[6],inactive
CC(C)=C1CC2C(CCC2(C)O)C(C)(O)CC1=O (centres undefined),Potency,[1],inactive
same,Potency,[2],inactive
same,Potency,[6],inactive
C=C1CC23CC1CCC2C12OC(=O)C(C)(C(O)C(O)C1O)C2C3C(=O)O (centres undefined),Potency,[1],inactive
same,Potency,[2],inactive
same,Potency,[6],inactive
CC1=CC[C@@]2(C)CC[C@@](O)(C(C)C)[C@@H]2[C@@H](O)C1,Potency,[1],inactive
same,Potency,[2],inactive
same,Potency,[6],inactive
same,Potency,[7],inactive
